# Measurements as given in PubChem BioAssay.
# Activity calls are given as the source filed them. Unless noted, how the calls were made is not given here.
# How the values were obtained:
# [1] = compound effects on lung adenocarcinoma cell viability – A549, calcein-AM fluorescence, 48 h, basal, profiling panel (AID 1162); details: higher = more signal; further: test concentration not given here
# [2] = compound effects on differentiated 3T3-L1 adipocyte viability – cell-based, 3T3-L1 adipocytes, calcein-AM fluorescence, 48 h, basal, profiling panel (AID 1163); details: 3T3-L1 adipocytes viability, higher = more signal; further: test concentration not given here
# [3] = compound effects on hepatocellular carcinoma cell viability – HepG2, calcein-AM fluorescence, 48 h, basal, profiling panel (AID 1164); details: higher = more signal; further: test concentration not given here
# [4] = compound effects on multiple myeloma cell viability – MM1S, calcein-AM fluorescence, 48 h, basal, profiling panel (AID 1165); details: higher = more signal;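 further: viability of MM1S multiple myeloma cells under basal unstimulated conditions; test concentration not given here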
# [5] = calcein-AM signal in unstimulated myeloma cells – cell-based, calcein-AM fluorescence, 48 h, PK04 Diversity Set, profiling panel (AID 1166); details: RPMI8226 myeloma viability, higher = more signal;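 further: cells grown under basal conditions without added stimulus; test concentration not given here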
# [6] = JC-1 mitochondrial signal, unstimulated HepG2 cells – cell-based, JC-1 fluorescence, 24 h, 100 nL compound, profiling panel (AID 1167); details: HepG2 mitochondrial potential, higher = more signal; further: test concentration not given here
# [7] = JC-1 mitochondrial signal, unstimulated adipocytes – cell-based, JC-1 fluorescence, 3T3-L1 adipocytes, 24 h, 100 nL compound, profiling panel (AID 1168); details: JC-1 mitochondrial fluorescence, higher = more signal, called active from +8 up or from −8 down; further: test concentration not given here
# [8] = JC-1 mitochondrial signal, unstimulated myeloma cells – cell-based, JC-1 fluorescence, RPMI8226, 24 h, 100 nL compound, profiling panel (AID 1169); details: JC-1 mitochondrial potential fluorescence, higher = more signal; further: test concentration not given here
# [9] = JC-1 mitochondrial signal, unstimulated MM1S myeloma – cell-based, JC-1 fluorescence, 24 h, 100 nL compound, profiling panel (AID 1170); details: MM1S mitochondrial potential, higher = more signal; further: test concentration not given here
# [10] = resazurin metabolic signal in A549 cells – cell-based, resazurin fluorescence, 24 h, PK04 Diversity Set, profiling panel (AID 1171); details: A549 viability, higher = more signal, called active from +8 up or from −8 down; further: test concentration not given here
# [11] = resazurin metabolic signal in HepG2 cells – cell-based, resazurin fluorescence, 24 h, PK04 Diversity Set, profiling panel (AID 1172); details: HepG2 viability, higher = more signal; further: test concentration not given here
# [12] = budding yeast growth changes without added modifier – OD600, strain BY4716, 24 h, basal condition, primary screen (AID 1173); details: S. cerevisiae BY4716 growth, OD600, 24 h; higher = more signal, called active from +8 up or from −8 down
# [13] = viability profiling in MM1S myeloma cells – cell-based, resazurin fluorescence, basal, 24 h, PK04 Diversity Set, profiling panel (AID 1174); details: higher = more signal, called active from +8 up or from −8 down; further: test concentration not given here
# [14] = target: Dihydroorotate dehydrogenase (quinone), mitochondrial (Plasmodium falciparum (isolate 3D7)) (UniProt Q08210); assay: inhibition of P. falciparum DHODH – biochemical, C-terminal His tag, absorbance 600 nm, primary screen (AID 1175); details: PfDHODH enzyme, DCIP absorbance 600 nm; higher = more signal, called active from +8 up or from −8 down;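 further: recombinant parasite enzyme with a five histidine tag at its C terminus; test concentration not given here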
# [15] = inhibition of PAO1 biofilm formation – strain PAO1, LB-PBS medium, absorbance 600 nm, primary screen (AID 1176); further: test concentration not given here; details: P. aeruginosa PAO1 growth/biofilm, A600, 12 h; higher = more signal
# [16] = growth modulation of vineyard yeast isolate – strain RM11-1a, OD600, basal, 24 h, primary screen (AID 1177);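 further: cultures grown under basal conditions with no added stressor; test concentration not given here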; details: S. cerevisiae RM11-1a growth, OD600, 24 h; higher = more signal, called active from +8 up or from −8 down
# [17] = growth of efflux-deficient E. coli DRC39 – strain DRC39, OD650, 24 h, E. coli filamentation inducers, primary screen (AID 1178);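 further: growth measured as culture turbidity by optical density at 650 nm; test concentration not given here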; details: E. coli DRC39 acrAB, higher = more signal, called active from +8 up or from −8 down
# [18] = growth of efflux-deficient E. coli DRC39 – strain DRC39, OD650, 48 h, E. coli filamentation inducers, primary screen (AID 1179);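 further: screen aims at cell division blockers that make cells filament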; details: E. coli DRC39 delta-acrAB growth, higher = more signal, called active from +8 up or from −8 down
# [19] = viability profiling in RPMI8226 myeloma cells – cell-based, resazurin fluorescence, basal, 24 h, PK04 Diversity Set, profiling panel (AID 1180); details: higher = more signal;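 further: RPMI8826 multiple myeloma cell line at 5000 cells per well; test concentration not given here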
# [20] = target: E3 ubiquitin-protein ligase XIAP (Homo sapiens) (UniProt P98170); assay: small molecules binding XIAP protein – biophysical, small-molecule microarray, fluorescence 635 nm, primary screen (AID 1181); details: higher = more signal;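 further: score merges 667 nm emission and signal to noise over triplicate slides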
# Chain of E3 ubiquitin-protein ligase XIAP (Homo sapiens) (P98170 whole entry, looked up): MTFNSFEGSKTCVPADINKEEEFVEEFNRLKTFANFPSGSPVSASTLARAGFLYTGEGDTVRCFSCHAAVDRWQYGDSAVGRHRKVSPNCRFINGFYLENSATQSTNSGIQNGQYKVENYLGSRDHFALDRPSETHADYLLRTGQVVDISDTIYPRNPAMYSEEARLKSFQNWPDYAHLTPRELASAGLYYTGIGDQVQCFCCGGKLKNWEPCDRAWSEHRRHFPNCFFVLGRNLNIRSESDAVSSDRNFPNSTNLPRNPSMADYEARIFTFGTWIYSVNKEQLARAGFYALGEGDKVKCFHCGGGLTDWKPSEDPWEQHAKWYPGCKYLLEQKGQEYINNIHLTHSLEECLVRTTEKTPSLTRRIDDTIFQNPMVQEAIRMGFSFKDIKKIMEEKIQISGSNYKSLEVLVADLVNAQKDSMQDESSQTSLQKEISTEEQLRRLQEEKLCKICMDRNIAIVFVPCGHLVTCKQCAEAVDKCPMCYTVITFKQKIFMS
# Chain of Dihydroorotate dehydrogenase (quinone), mitochondrial (Plasmodium falciparum (isolate 3D7)) (Q08210 whole entry, looked up): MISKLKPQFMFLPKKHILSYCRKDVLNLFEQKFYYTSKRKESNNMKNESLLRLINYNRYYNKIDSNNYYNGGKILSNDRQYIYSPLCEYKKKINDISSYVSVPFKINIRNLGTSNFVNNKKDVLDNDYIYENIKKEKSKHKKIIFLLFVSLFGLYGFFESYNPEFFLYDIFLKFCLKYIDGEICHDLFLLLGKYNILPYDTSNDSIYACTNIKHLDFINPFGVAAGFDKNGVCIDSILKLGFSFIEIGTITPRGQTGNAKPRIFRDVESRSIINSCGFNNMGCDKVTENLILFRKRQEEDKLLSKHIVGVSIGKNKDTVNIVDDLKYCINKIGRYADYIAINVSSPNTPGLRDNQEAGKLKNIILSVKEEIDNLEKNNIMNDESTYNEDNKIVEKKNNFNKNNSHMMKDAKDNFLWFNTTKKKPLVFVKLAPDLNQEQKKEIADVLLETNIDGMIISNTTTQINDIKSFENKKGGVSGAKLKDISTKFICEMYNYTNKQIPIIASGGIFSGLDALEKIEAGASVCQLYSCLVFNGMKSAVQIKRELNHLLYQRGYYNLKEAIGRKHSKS
Structure (SMILES),z-score [1],z-score [2],z-score [3],z-score [4],z-score [5],z-score [6],z-score [7],z-score [8],z-score [9],z-score [10],z-score [11],z-score [12],z-score [13],composite z-score [14],z-score [15],z-score [16],z-score [17],z-score [18],z-score [19],composite z-score [20]
Cc1ccc(N2C(=O)c3ccccc3[C@@H](C(=O)NCC(C)C)[C@@H]2c2ccc(CO)cc2)nc1,0.593,-0.136,0.558,-0.0617,0.662,2.02,1.09 (inactive),-0.482,0.133,-0.613 (inactive),-0.324,0.0089 (inactive),0.439 (inactive),0.351 (inactive),0.348 (inactive),-0.746 (inactive),0.483 (inactive),0.603 (inactive),0.68,-0.148
C=C(/C(=C/C[C@@H](OC(C)=O)c1ccc(CO)o1)c1cnc2ccccc2c1)C(C)C,-0.0718,1.36,-1.07,-0.644,-0.596,-1.33,-0.561 (inactive),-0.292,0.335,-1.45 (inactive),-1.05,-0.177 (inactive),0.0858 (inactive),-8.23 (active),0.0721 (inactive),0.27 (inactive),0.99 (inactive),-0.0766 (inactive),0.0262,0.701
O=C1C2C=CC(C(O)c3cccc4ccccc34)N(n3cnnc3)C2C(=O)N1Cc1ccccc1 (stereo not given),-0.986,-0.06,-1.6,-0.467,-1.81,-1.23,-1.18 (inactive),-0.0245,-0.0153,-0.522 (inactive),-0.447,-17.4 (active),-1.24 (inactive),-2.08 (inactive),-0.128 (inactive),-23.2 (active),-1.24 (inactive),-1.14 (inactive),-1.07,-0.0421
CO[C@H]1O[C@H](CO)[C@@H](OC(=O)Nc2ccc(C(F)(F)F)cc2)[C@H](OC(=O)Nc2ccccc2)[C@@H]1OC(=O)Nc1ccccc1,-0.902,-0.133,-1.28,-2.72,-2.84,-0.901,-1.47 (inactive),-0.828,0.469,-0.0537 (inactive),-0.5,-0.332 (inactive),-1.34 (inactive),-0.798 (inactive),0 (inactive),0.0212 (inactive),0.886 (inactive),-0.053 (inactive),-0.771,0.0468
Cc1ccccc1/C=C/C=O,1.59,-0.345,0.93,-0.499,0.0415,1.65,1.39 (inactive),0.426,-0.962,-0.122 (inactive),0.779,-1.94 (inactive),0.971 (inactive),-0.464 (inactive),-0.0902 (inactive),-0.412 (inactive),1.23 (inactive),1.45 (inactive),1.36,-0.141
O[C@@H](Cc1ccccc1)[C@@H](/C=C/c1ccccc1)NCc1ccccc1Br,0.0965,-0.766,-0.0276,-1.3,-0.771,0.313,0.19 (inactive),-0.228,-1.8,-0.396 (inactive),0.13,-6.87 (inactive),0.119 (inactive),-1.05 (inactive),-0.107 (inactive),-0.955 (inactive),0.429 (inactive),-0.21 (inactive),0.115,-0.214
CCCNC(=O)[C@@]1(c2ccc([N+](=O)[O-])cc2)CC(=O)N(CC23CC4CC(CC(C4)C2)C3)[C@@H]1c1ccc(CO)cc1I,-1.29,-0.738,-4.9,-3.81,-4.32,0.243,-0.0911 (inactive),-0.872,-2.18,-3.39 (inactive),-2.95,0.285 (inactive),-3.47 (inactive),0.286 (inactive),0.32 (inactive),1.34 (inactive),-0.643 (inactive),0.198 (inactive),-4.07,-0.0749
C=C[C@@H](C)[C@@H](OC(=O)Nc1ccc(OC)cc1)c1ccc(O)c2ccccc12,-1.24,-0.336,-1.63,-2.72,-4.29,-3.19,-0.425 (inactive),-1.13,-1.23,-0.527 (inactive),-1.42,-18.5 (active),-5.02 (inactive),-3.79 (inactive),1.43 (inactive),-22.2 (active),0.99 (inactive),0.224 (inactive),-4.37,-0.125
CCCNC(=O)[C@@]1(C)c2ccccc2C(=O)N(Cc2cc(C(F)(F)F)cc(C(F)(F)F)c2)[C@H]1c1ccc(CO)cc1,-0.283,0.531,0.0751,0.341,-1.23,1.22,-0.161 (inactive),-0.0935,-0.643,1.27 (inactive),0.597,-0.991 (inactive),0.526 (inactive),-0.241 (inactive),0.882 (inactive),-0.563 (inactive),0.0099 (inactive),-0.161 (inactive),0.73,-0.212
CC1CC/C=C\[C@H]2OC34C=CCN(Cn5nnc6ccccc65)C(=O)[C@H]3N(CCCO)C(=O)[C@@H]4C2C(=O)O1 (stereo not given in full),-0.677,1.5,-0.501,0.159,-0.894,-0.0699,-0.382 (inactive),0.0216,0.638,0.356 (inactive),-0.0236,1.06 (inactive),0.502 (inactive),0.317 (inactive),-0.221 (inactive),0.801 (inactive),0.0706 (inactive),-0.0371 (inactive),0.623,0.244
C[C@H]1C2[C@H](Cc3ccccc3)NC(=O)[C@]23C(=O)N[C@H](Cc2ccccc2)C(=O)N[C@H](Cc2ccccc2)C(=O)NC/C=C/CCC/C=C/C3[C@@H]2O[C@]12C (stereo not given in full),0.144,1.58,-0.385,-1.01,-3.48,1.71,-0.77 (inactive),-0.469,-1.08,-1.5 (inactive),-1.6,-1.6 (inactive),-0.121 (inactive),0.453 (inactive),-0.283 (inactive),0.336 (inactive),0.276 (inactive),-0.934 (inactive),-0.403,-0.0807
CC(C)[C@H]1COC(=O)N1C(=O)[C@H]1[C@@H](c2ccccc2)N(c2ccccc2)O[C@@H]1C,0.198,0.343,0.612,-0.357,0.133,0.941,0.997 (inactive),-0.361,-1.46,1.72 (inactive),0.701,-1.42 (inactive),0.517 (inactive),-0.656 (inactive),0.0694 (inactive),1.46 (inactive),0.166 (inactive),0.703 (inactive),1.41,0.0785
CN1C(=O)C2C(C1=O)C1C=C(c3ccc(CO)cc3)C2C(C2CC2)N1Cc1sc2ccccc2c1Cl (stereo not given),-0.245,0.612,1.79,-3.2,-4.33,2.19,0.46 (inactive),-0.957,-2.05,-2.15 (inactive),0.0076,-1.82 (inactive),-5.41 (inactive),-1.46 (inactive),0.255 (inactive),1.2 (inactive),0.225 (inactive),0.0618 (inactive),-3.3,0.262
CC(=O)NCCCC[C@@H]1NC(=O)[C@@H]2C[C@H](C(=O)NCc3ccc(F)cc3)[C@H](c3ccc(O)cc3)N2C1=O,-0.484,0.347,-0.797,-1.18,-0.556,1.28,0.58 (inactive),0.0286,0.28,0.361 (inactive),-0.0579,-0.462 (inactive),-0.276 (inactive),-1.13 (inactive),-0.226 (inactive),-0.985 (inactive),0.304 (inactive),-0.598 (inactive),0.473,0.105
CC(=O)n1cc(C(O)C2C=CC3C(=O)N(c4ccccc4)C(=O)C3N2Nc2ccc(C#N)cc2)c2ccccc21 (stereo not given),1.38,-0.876,0.52,0.245,-0.434,-1.04,-0.855 (inactive),0.423,-0.488,1.52 (inactive),-0.592,-2.71 (inactive),-0.897 (inactive),-0.796 (inactive),0.956 (inactive),-0.129 (inactive),-0.698 (inactive),-0.119 (inactive),-0.189,0.147
C=C[C@H](OC)[C@@H](OC(=O)Nc1ccc(SC)cc1)c1ccc(OCCO)cc1,-0.13,0.559,0.0758,-0.164,0.609,-2.55,0.734 (inactive),-0.0748,-0.887,-0.139 (inactive),-0.237,-1.95 (inactive),-0.895 (inactive),-1.02 (inactive),0.662 (inactive),0.39 (inactive),0.0364 (inactive),0.0255 (inactive),-0.204,-0.0559
Cc1ccc(S[C@]2(C(=O)NCCN3CCOCC3)CC(=O)N(C3CCCCC3)[C@@H]2c2ccc(CO)cc2)cc1,2.25,0.486,0.555,0.309,-0.65,-0.0786,-0.281 (inactive),0.698,0.485,1.51 (inactive),0.375,0.436 (inactive),0.511 (inactive),0.113 (inactive),0.186 (inactive),-0.463 (inactive),0.048 (inactive),-0.483 (inactive),0.838,0.0024
COC(=O)[C@@]1(Cc2ccc(OC)cc2)[C@H]2c3cc(C(=O)N4CCCC4)n(CCN4CCOCC4)c3C[C@H]2CN1C(=O)c1ccccc1,-1.35,0.077,0.707,0.847,-1.16,2.52,0.642 (inactive),0.28,-0.936,0.0452 (inactive),0.142,0.642 (inactive),-0.0281 (inactive),-1.33 (inactive),0.231 (inactive),0.48 (inactive),0.0378 (inactive),0.484 (inactive),0.639,0.0305
